From PubChem
Compounds with a hit are over-represented: about 12% of the library has one in this group of screens.
HP1b chromo inh – HP1-beta chromodomain-methylated histone interaction inhibition; P83916; Potency, µM (highest dose often 114 µM), actives largely listed as inhibitors; AlphaScreen HP1-beta / biotin-H3K9me3 peptide binding; hit rate 0.56% among 390,000; also: nearly all actives have a fitted effect of over 70% in size
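Compound inhibition of the preformed complex between 50 nM HP1-beta and 50 nM biotinylated H3K9me3 peptide was read by AlphaScreen. Buffer was PBS pH 7.4 with 0.01% Tween-20. Incubations ran 30 min at room temperature, with 10 ug/mL donor/acceptor beads.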
G9a block – G9a (human) methyltransferase inhibition. G9a H3K9 monomethylation, AlphaScreen, 2 h. hit rate 8.8% among 350,000. Potency, µM (titrated, usually from 102 µM), hits mostly inhibitors; also: nearly all actives have a fitted effect of over 75% in size
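G9a (20 nM) was preincubated 15 min with compound, then reacted 2 h at room temperature with 500 nM biotin-H3K9 peptide and 20 µM SAM. Monomethyl-H3K9 detected by AlphaScreen using anti-H3K9me1 antibody.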
PLK1 PBD block – PLK1 (human) polo-box domain binding inhibition. P53350. Plk1 PBD binding of FITC phosphopeptide, fluorescence polarization. Potency, µM, usual class: inhibitors. hit rate 2.8% among 360,000. AID 720504; also: series mostly up to about 57 µM; nearly all actives have a fitted effect of over 65% in size
Target sequence (P53350 whole entry, looked up, the tested form may be a part): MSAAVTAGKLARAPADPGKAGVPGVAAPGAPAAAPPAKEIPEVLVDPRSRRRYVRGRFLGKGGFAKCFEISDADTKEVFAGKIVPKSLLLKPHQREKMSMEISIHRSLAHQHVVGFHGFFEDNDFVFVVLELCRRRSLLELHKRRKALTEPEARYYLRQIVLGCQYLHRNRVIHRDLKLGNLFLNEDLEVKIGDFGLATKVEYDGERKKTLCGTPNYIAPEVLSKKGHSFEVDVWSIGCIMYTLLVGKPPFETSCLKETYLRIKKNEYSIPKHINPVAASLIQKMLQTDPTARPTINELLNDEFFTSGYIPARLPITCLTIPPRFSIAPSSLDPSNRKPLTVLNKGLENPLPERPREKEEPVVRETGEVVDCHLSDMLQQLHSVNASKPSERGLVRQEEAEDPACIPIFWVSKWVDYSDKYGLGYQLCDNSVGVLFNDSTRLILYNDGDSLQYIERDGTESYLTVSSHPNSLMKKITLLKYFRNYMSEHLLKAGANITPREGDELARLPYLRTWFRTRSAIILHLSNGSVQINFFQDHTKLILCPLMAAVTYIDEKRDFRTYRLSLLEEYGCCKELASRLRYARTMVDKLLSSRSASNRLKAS
JMJD2A Tudor inh – JMJD2A Tudor domain (human) inhibition; hit rate 4.4% among 390,000; Potency, µM (top dose mostly 114 µM), most hits filed as inhibitors; AID 504339; O75164; AlphaScreen JMJD2A-Tudor / H3K4me3 peptide binding; also: nearly all actives have a fitted effect of over 50% in size
BAZ2B block – inhibitors of human BAZ2B bromodomain; Q9UIF8; AlphaScreen BAZ2B-H3K14Ac peptide displacement; Potency, µM (highest dose often 114 µM), most hits filed as inhibitors; hit rate 4.4% among 360,000; also: nearly all actives have a fitted effect of over 60% in size
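Compounds, titrated to a top concentration of 110 uM, were incubated 30 min at room temperature with preformed BAZ2B/acetyl-K14 H3 peptide complex (50 nM each). Proximity signal was measured by AlphaScreen after 20 min with beads.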
PI5P4K alpha inh – inhibitors of human PI5P4K alpha. hit rate 1.2% among 330,000. PI5P4Kalpha enzyme, ADP-Glo luminescence, 60 min; active compounds read low. max response, %. AID 652105; active = max response of -50% or lower; inconclusive = between -30% and -50%; inactive = -30% or higher; also: value at the top dose of about 77 µM
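ADP-Glo luminescence end-point after a 60 min room-temperature kinase reaction. PI5P4Kalpha and substrate in HEPES pH 7.4 buffer with EGTA, 0.1% CHAPS and 5% DMSO; ATP at 5 microM final.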
Large screens that a line does not name were inactive; ! = a repeat was not active. Unless noted, calls follow the shape of the dose curve; as a rule, active = well fitted curve in the direction sought with a large enough effect; inconclusive = small, poorly fitted or top-dose-only effect, or another doubt; inactive = no such curve, though single readings can be large; an effect the other way counts as inactive or inconclusive.

O=[N+]([O-])/C(C(Cl)=C(Cl)Cl)=C(\Sc1ccccc1)N1CCCCC1	G9a block 40µM, JMJD2A Tudor inh inconclusive, BAZ2B block inconclusive
COc1cc2nc(NC(=O)c3ccc(S(=O)(=O)N4CCc5ccccc54)cc3)sc2cc1OC	none (no result: PLK1 PBD block, PI5P4K alpha inh)
COC(=O)CCC(=O)OC1(C)C(=O)C=C2C=C(C3CC3)N(CCCCO)C=C2C1=O (stereo not drawn)	none
Cc1ccc(CN2CC(C(=O)NCCCn3nc(C)cc3C)CC2=O)cc1 (stereo not drawn)	none (no result: G9a block, BAZ2B block)
CC(C)(C)c1nc2ccccc2[nH]1	G9a block inconclusive, PLK1 PBD block 26.7µM, JMJD2A Tudor inh 79.4µM
O=C(Cn1c(=O)oc2cc(S(=O)(=O)N3CCCC3)ccc21)Nc1ccc(F)cc1F	none (no result: PLK1 PBD block, PI5P4K alpha inh)
Cc1ccc(/C=C/C(=O)N2CCCC(C(N)=O)C2)o1 (stereo not drawn)	G9a block 56µM
C=CCc1cc(CN2CC(C)OC(C)C2)c(O)c(OC)c1 (stereo not drawn)	none (no result: G9a block, BAZ2B block)
C#CCSc1nnc(-c2ccc([N+](=O)[O-])cc2)o1	G9a block 50.1µM
CNC(=O)c1ccc(NC(=O)Cc2ccc(S(=O)(=O)N3CCOCC3)s2)cc1	G9a block 45µM
CCOC(=O)c1[nH]c(C)c(C(=O)OCC)c1C	none
CCSc1nnc(NC(=O)CSc2nnc(CNC(=O)c3ccc(OC)cc3)o2)s1	none
COc1cc2c(cc1OC)C(c1ccc(-c3ccc(Cl)c(Cl)c3)o1)=NCC2	HP1b chromo inh inconclusive, G9a block 14.1µM, JMJD2A Tudor inh 17.8µM, BAZ2B block inconclusive (no result: PI5P4K alpha inh)
CC(=O)c1ccc(S(=O)(=O)N2Cc3ccccc3CC2C(=O)O)cc1 (stereo not drawn)	G9a block 40µM, PLK1 PBD block inconclusive, JMJD2A Tudor inh 18µM, BAZ2B block inconclusive
CC(=O)Nc1ccc(C2=NNC(=Nc3cccc(S(=O)(=O)N(C)C)c3)SC2)cc1	HP1b chromo inh inconclusive, G9a block 25µM, PLK1 PBD block 19µM, JMJD2A Tudor inh 35µM, PI5P4K alpha inh -71
COc1ccc(C(C)(O)c2nc(-c3csc4ccccc34)cs2)cc1 (stereo not drawn)	none (no result: HP1b chromo inh, G9a block, JMJD2A Tudor inh, BAZ2B block)
COCCC(=O)N1CCC(Oc2ccc(C(=O)NC(C)CCn3cccn3)cc2)CC1 (stereo not drawn)	none
CCN(Cc1ccncc1)C(=O)c1cc(COc2ccc(F)cc2F)on1	G9a block 39.8µM
CC12CCC(C(=O)NCc3ccc4c(c3)OCO4)(CC1=O)C2(C)C (stereo not drawn)	PLK1 PBD block inconclusive
COc1ccc(N2CCN(C(=O)NC(=O)c3ccc(Cl)cc3)CC2)cc1	G9a block inconclusive
CN1c2ccsc2C(O)=C(C(=S)Nc2ccc(F)c(Cl)c2)S1(=O)=O	G9a block 17.8µM, PLK1 PBD block inconclusive, BAZ2B block inconclusive
COc1ccc2c(c1)C(=O)N(Cc1ccccc1)C(=O)C2(C)C	none
CCOc1ccc(NC(=S)N2CCC(C(=O)c3ccc(F)cc3)CC2)cc1	PLK1 PBD block inconclusive (no result: G9a block, BAZ2B block)
Cn1ccnc1Sc1cc(Cl)ccc1[N+](=O)[O-]	none
COc1cc(OC)cc(C(=O)NCC(=O)OCC(=O)c2ccc3c(c2)-c2ccccc2C3)c1	G9a block 35µM
CC[C@@H]1C=C(C(=O)O)[C@H](c2ccc(Cl)cc2)N1S(=O)(=O)c1ccc(C)cc1	none (no result: G9a block, BAZ2B block)
COc1cc(/C=N\n2nnnc2N)ccc1OCc1ccc(F)cc1	none
Cn1c(SCc2ccc(Cl)cc2)nnc1C1CC1	G9a block 32µM
C=CCN(CC=C)C(=S)NC(=O)c1ccc(OC)cc1	PLK1 PBD block inconclusive, BAZ2B block inconclusive (no result: G9a block)
COC(=O)Nc1nc(C)c(C(=O)N(C)C)s1	none
COc1ccc(OC)c(NC(=O)CSc2nnc(CNC(=O)c3ccco3)o2)c1	PLK1 PBD block 30µM
O=C(C(=O)N1CCN(c2ccccc2)CC1)c1ccco1	none (no result: HP1b chromo inh, G9a block, JMJD2A Tudor inh, BAZ2B block)
CN(C)S(=O)(=O)c1cccc(CNCC2COc3ccccc3O2)c1 (stereo not drawn)	HP1b chromo inh 50.1µM, JMJD2A Tudor inh 17.8µM, BAZ2B block 31.6µM
CC(C)(C)c1ccc(S(=O)(=O)N(CCCN2CCOCC2)Cc2cccs2)cc1	HP1b chromo inh 16µM, G9a block 14µM, JMJD2A Tudor inh 22µM, BAZ2B block 25µM
COc1cc(-c2nc3sccn3c2Nc2c(C)cccc2C)ccc1O	HP1b chromo inh inconclusive, JMJD2A Tudor inh 56.2µM (no result: PLK1 PBD block, PI5P4K alpha inh)
NC(=S)N/N=C\c1ccccc1OCc1ccccc1	BAZ2B block inconclusive
Cc1ccc(S(=O)(=O)CCC(=O)Oc2ccc3c(C)cc(=O)oc3c2)cc1	G9a block 50µM, PLK1 PBD block inconclusive, JMJD2A Tudor inh inconclusive
COc1ccc2cc1Oc1ccc(cc1)C[C@H]1c3c(cc4c(c3Oc3cc5c(cc3OC)CCN(C)[C@@H]5C2)OCO4)CCN1C	HP1b chromo inh inconclusive, G9a block 11µM!, JMJD2A Tudor inh 35µM
CC1(C(=O)NS(=O)(=O)c2ccc(C#N)cc2)CCN1C(=O)c1ccccc1CCc1ccccc1 (stereo not drawn)	none (no result: HP1b chromo inh, G9a block, JMJD2A Tudor inh, BAZ2B block)
